Assay [1] in a line: compounds binding Alexa647 anti-His antibody – biochemical, small-molecule microarray, 635 nm fluorescence, artefact control for SMM control protein annotation, primary screen (AID 1128).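 Further: score merges feature fluorescence with signal-to-noise for each printed compound spot.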 The conditions noted are these: higher = more signal.
For assay [2], the system named is Human papillomavirus type 1a E7 protein (residues 1-88). In words: HPV1a E7 small-molecule binders, primary screen, biochemical, small-molecule microarray, residues 1-88, 635 nm (AID 1129). Particulars: small-molecule microarray binding, fluorescence 635 nm; higher = more signal.
Assay [3] concerns the target Focal adhesion kinase 1 (Homo sapiens) (UniProt Q05397). In words: PTK2 protein binding on printed compound slides – biochemical, small-molecule microarray, 635/667 nm fluorescence, BSA, DTT, primary screen (AID 1130).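 Further: composite of spot emission at 667 nm and signal to noise over triplicate slides.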 Particulars: 635 nm fluorescence, higher = more signal.
For assay [4], the system named is Fibrinogen (Alexa647-labelled). In words: Alexa647-fibrinogen binding to printed small molecules – biochemical, small-molecule microarray, 635/667 nm fluorescence, artefact control for SMM control-protein annotation, profiling panel (AID 1131).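 Further: z-score merges 667 nm fluorescence with per-spot signal-to-noise over triplicate slides.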 Particulars: fibrinogen-A647 binding fluorescence, higher = more signal.
Assay [5] has as its target Follistatin (Homo sapiens) (UniProt P19883). In words: FST protein binding to printed compounds – biochemical, small-molecule microarray, 635/667 nm fluorescence, primary screen (AID 1132). Particulars: 635 nm fluorescence, higher = more signal.
Assay [6] has as its target Fibroblast growth factor 2 (Homo sapiens) (UniProt P09038). Put plainly: basic fibroblast growth factor binding to printed compounds – biochemical, small-molecule microarray, 635/667 nm fluorescence, primary screen (AID 1133). Particulars: FGF2, fluorescence 635/667, higher = more signal.
Assay [7] is described as follows: JC-1 mitochondrial potential readout, lung cancer cells – cell-based, A549, JC-1 fluorescence, basal, 24 h, 100 nL, profiling panel (AID 1138).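 Further: A549 lung adenocarcinoma cells under basal conditions with no added stimulus; test concentration not given here.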 Particulars: higher = more signal.
Assay [8] deals with Lefty1. Put plainly: Lefty1 protein binding to printed compounds – biochemical, small-molecule microarray, 635/667 nm fluorescence, primary screen (AID 1139). The conditions noted are these: fluorescence 635/667, higher = more signal.
In assay [9] the test system is wheat germ agglutinin (Triticum aestivum), Alexa647-labelled. Put plainly: Alexa647-WGA lectin binding to printed small molecules – biochemical, small-molecule microarray, 635/667 nm fluorescence, artefact control for SMM control-protein annotation, profiling panel (AID 1140).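 Further: score merges 667 nm feature emission with signal to noise over triplicate slides.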 The conditions noted are these: WGA-A647 binding, 635 nm fluorescence, higher = more signal.

The target in assay [10] is Luciferin 4-monooxygenase (Photinus pyralis) (UniProt P08659). Put plainly: inhibition of purified Photinus pyralis luciferase – biochemical, luminescence, purified enzyme, 2006 set, primary screen (AID 1141).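 Further: cell-free assay with purified firefly luciferase at 100 ng per well in PBS; test concentration not given here.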 The conditions noted are these: purified firefly luciferase, SteadyGlo luminescence, 30 min; higher = more signal, called active from +8 up or from −8 down.

The text below walks through data of PubChem BioAssay.

Calls of active or inactive are those of the source.

Sequence of Fibroblast growth factor 2 (Homo sapiens) (P09038 whole entry, looked up): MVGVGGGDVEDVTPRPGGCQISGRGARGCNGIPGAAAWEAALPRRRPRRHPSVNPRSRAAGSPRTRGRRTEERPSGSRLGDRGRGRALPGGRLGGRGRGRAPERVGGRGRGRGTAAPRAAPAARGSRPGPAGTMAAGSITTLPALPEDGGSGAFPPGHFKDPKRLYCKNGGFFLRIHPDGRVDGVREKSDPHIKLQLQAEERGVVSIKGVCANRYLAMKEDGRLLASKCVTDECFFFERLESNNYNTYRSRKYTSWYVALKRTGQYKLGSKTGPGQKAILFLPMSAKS
Sequence of Focal adhesion kinase 1 (Homo sapiens) (Q05397 whole entry, looked up): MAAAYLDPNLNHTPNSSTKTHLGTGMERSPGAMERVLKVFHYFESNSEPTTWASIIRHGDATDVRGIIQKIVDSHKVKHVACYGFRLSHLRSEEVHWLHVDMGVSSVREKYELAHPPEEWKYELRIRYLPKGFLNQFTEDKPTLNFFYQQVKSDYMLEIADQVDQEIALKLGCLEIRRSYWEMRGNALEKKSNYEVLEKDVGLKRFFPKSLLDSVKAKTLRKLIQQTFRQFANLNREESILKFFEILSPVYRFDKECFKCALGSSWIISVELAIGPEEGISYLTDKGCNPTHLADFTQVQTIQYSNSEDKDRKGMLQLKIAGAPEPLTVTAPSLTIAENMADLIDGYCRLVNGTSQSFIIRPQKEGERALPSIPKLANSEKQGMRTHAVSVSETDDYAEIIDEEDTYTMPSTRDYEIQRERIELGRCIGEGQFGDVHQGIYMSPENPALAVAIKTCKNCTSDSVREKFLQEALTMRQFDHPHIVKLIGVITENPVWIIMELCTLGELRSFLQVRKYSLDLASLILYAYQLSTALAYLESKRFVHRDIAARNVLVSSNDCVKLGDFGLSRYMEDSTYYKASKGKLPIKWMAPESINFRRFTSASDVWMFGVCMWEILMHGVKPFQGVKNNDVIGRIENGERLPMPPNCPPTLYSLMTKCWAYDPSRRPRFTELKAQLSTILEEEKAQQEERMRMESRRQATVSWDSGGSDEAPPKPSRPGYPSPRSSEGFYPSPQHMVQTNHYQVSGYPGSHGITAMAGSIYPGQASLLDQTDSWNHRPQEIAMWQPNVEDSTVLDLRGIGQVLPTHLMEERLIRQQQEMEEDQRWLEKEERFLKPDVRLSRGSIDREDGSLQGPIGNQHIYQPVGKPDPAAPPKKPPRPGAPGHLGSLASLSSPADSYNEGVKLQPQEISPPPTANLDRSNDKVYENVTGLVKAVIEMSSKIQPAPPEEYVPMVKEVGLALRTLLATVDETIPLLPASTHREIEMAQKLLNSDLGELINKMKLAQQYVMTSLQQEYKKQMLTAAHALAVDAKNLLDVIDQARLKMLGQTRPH
Sequence of Follistatin (Homo sapiens) (P19883 whole entry, looked up): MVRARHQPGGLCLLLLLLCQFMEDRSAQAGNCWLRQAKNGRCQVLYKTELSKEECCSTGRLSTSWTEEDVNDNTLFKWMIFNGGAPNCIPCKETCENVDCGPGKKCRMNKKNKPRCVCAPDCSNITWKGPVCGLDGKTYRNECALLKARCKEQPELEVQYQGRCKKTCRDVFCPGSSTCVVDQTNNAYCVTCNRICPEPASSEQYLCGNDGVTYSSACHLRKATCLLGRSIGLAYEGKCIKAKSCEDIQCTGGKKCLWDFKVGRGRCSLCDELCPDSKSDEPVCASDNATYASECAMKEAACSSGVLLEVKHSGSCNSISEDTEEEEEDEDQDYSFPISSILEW
Sequence of Luciferin 4-monooxygenase (Photinus pyralis) (P08659 whole entry, looked up): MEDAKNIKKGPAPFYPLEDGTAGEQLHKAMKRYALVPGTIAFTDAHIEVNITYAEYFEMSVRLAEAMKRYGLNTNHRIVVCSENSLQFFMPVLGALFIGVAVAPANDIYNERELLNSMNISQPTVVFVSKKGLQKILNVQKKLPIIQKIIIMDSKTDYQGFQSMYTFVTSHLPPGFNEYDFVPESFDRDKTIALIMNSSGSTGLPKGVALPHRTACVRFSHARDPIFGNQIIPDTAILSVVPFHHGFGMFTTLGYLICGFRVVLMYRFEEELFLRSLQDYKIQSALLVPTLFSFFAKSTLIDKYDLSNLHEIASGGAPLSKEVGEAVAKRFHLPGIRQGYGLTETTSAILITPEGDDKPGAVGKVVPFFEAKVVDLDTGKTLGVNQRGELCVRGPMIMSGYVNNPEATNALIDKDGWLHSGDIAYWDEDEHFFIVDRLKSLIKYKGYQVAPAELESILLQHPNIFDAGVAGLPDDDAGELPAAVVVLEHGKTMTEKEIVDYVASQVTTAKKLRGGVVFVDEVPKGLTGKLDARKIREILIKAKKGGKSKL

As for `CC(C)C(=C=CC[C@H](O)c1ccc(CO)o1)CCO`, the composite z-score in assay [1] was 0.748; in assay [2], 0.679; in assay [3] it was 0.217; in assay [4] it was 0.0411; in [5], 1.01; in assay [6], 0.489. For the same compound, the composite z-score in [8] was 1.37; in assay [9] it was 0.383. The z-score in assay [7] was -0.589; in assay [10], -0.751 (inactive).
For `CC(C)(C)OC(=O)CC[C@]1(C(=O)NCCN2CCOCC2)COC(c2ccc(OCCCO)cc2)=N1`, the composite z-score in assay [1] amounted to 1.34; in assay [2] it was 1.19; in assay [3], 0.436; in [4], 0.46; in assay [5] it was 1.32; in assay [6] it was 1.78. Moreover, the results for the composite z-score in assay [8] and in assay [9] were 0.78 and 0.253, respectively. Besides, the z-score in assay [7] is -0.13; in [10] it was 0.965 (inactive).
Turning to `CCC(CC)C(O)C1C=CC2C(=O)N(c3ccccc3)C(=O)C2N1Nc1ccccc1` (stereo not given), the composite z-score in assay [1] was determined as 1.51; in [2], 1.25; in assay [3], 0.633; in assay [4], 1; in [5], 1.06; in assay [6], 0.514. For the same compound, the composite z-score turned out to be 0.858 in [8] and 1.03 in assay [9]. Besides, the values for the z-score in assay [7] and in assay [10] were -0.117 and -1.9 (inactive), respectively.
With `CCCCCCc1nc(-c2ccc(-c3ccc(Cl)c(Cl)c3)o2)c(C)c2c1[Si](C(C)C)(C(C)C)OC2`, the composite z-score in [1] was -0.0923; in assay [2], -0.634; in [3] it was -0.0899; in [4] it was -0.086; in assay [5], -0.0705; in assay [6], -0.773. Also, the composite z-score is 0.268 in assay [8] and -0.328 in assay [9]. Also, the z-score is -0.838 in assay [7] and -2.67 (inactive) in assay [10].
In the case of `O=C1OCCC=C[C@H]2OC34C=CCN(CCN5CCOCC5)C(=O)[C@H]3N(CCCCCO)C(=O)[C@@H]4C12` (stereo not given in full), the composite z-score is -0.166 in assay [1]; 0.56 in assay [2]; 0.398 in assay [3]; 0.709 in assay [4]; -0.211 in [5]; -0.363 in assay [6]. In addition, the composite z-score in assay [8] was -0.301; in assay [9] it was 0.615. Further, the z-score in assay [7] was 0.791; in assay [10] it was -0.956 (inactive).
Turning to `CO[C@H]1O[C@H](CO)[C@@H](OC(=O)Nc2cccc(F)c2)[C@H](OC(=O)Nc2ccccc2)[C@H]1OC(=O)Nc1ccccc1`, the composite z-score in assay [1] turned out to be 2.02; in assay [2], 1.29; in [3], 0.656; in assay [4], 0.993; in assay [5], 1.35; in assay [6], 1.12. The composite z-score in assay [8] came out at 1.3; in [9], 0.662. Further, the z-score in assay [7] was -1.18; in [10], 0.124 (inactive).
`[N-]=[N+]=NCc1ccccc1C[C@@]1(C(=O)NCC(O)CO)N=C(c2ccc(OCCCO)cc2)O[C@@H]1c1ccccc1` (stereo not given in full): the composite z-score in assay [1] was 1.86; in [2], 0.0034; in assay [3] it was -0.225; in assay [4], -0.513; in assay [5], 0.602; in assay [6], -0.287. The composite z-score in assay [8] was -1.7; in assay [9], 0.276. For the same compound, the z-score is 0.663 in [7] and -1.69 (inactive) in assay [10].
With `CCCC=C(CCC)[C@@H](NS(=O)(=O)c1ccc(Cl)cc1)c1ccc(C(=O)OC)cc1`, the composite z-score in assay [1] was 0.817; in assay [2], 0.843; in assay [3], 0.0301; in [4] it was 0.539; in assay [5], -0.843; in assay [6], -0.174. Further, the results for the composite z-score in assay [8] and in assay [9] were 0.181 and 0.309, respectively. Further, the z-score in [7] is 0.418; in assay [10] it was 2.84 (inactive).
For `COc1ccc(NC(=O)O[C@H]2[C@H](OC(=O)c3cc4ccccc4[nH]3)[C@@H](OC(=O)c3cc4ccccc4[nH]3)[C@@H](OC)O[C@@H]2CO)cc1`, the composite z-score in [1] amounted to 1.23; in [2], 0.359; in assay [3], 0.448; in [4], 0.662; in assay [5], 0.752; in [6], 1.38. Also, the composite z-score in [8] came out at 0.194; in assay [9], 0.566. Moreover, the values for the z-score in assay [7] and in assay [10] were 0.816 and -2.09 (inactive), respectively.
On to `CC#CC(=O)Oc1ccc(Br)cc1C=CC(=O)OCC`, for which the composite z-score is -0.179 in assay [1]; 1.06 in assay [2]; 0.167 in assay [3]; -0.382 in assay [4]; 0.233 in assay [5]; -0.0698 in assay [6]. The composite z-score came to 0.0606 in assay [8] and 0.665 in assay [9]. In addition, the z-score in [7] was -0.817; in [10], -0.39 (inactive).
For the compound `COCCOC(=O)N1C(=O)[C@@]2(c3cc(C#CCCO)ccc31)[C@H](c1ccc(O)cc1)N1[C@H](c3ccccc3)[C@H](c3ccccc3)OC(=O)[C@H]1[C@@H]2C(=O)N1CCN(c2ncccn2)CC1`, the composite z-score turned out to be 1.34 in assay [1]; 1.25 in assay [2]; 1.26 in [3]; 0.959 in assay [4]; 1 in [5]; 0.986 in [6]. The figures for the composite z-score in assay [8] and in [9] were 0.883 and 0.932, respectively. Further, the values for the z-score in assay [7] and in assay [10] were 0.00649 and 0.832 (inactive), respectively.
